p53 reactivation: qHTS assay for re-activators of p53 using a Luc reporter; H1299 p53-A138V BP100-luciferase reporter, luminescence, 24 h; AID 504706, 2011; actives 0.063% (n = 320,000); Potency, µM (highest dose often 92.2 µM), most hits filed as activators; further: nearly all actives have a fitted effect of over 45% in size
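p53-null H1299 cells stably carrying temperature-sensitive p53-A138V and a BP100-luciferase reporter were pinned with compounds (4-point, 1:5 series) and held 24 hrs at 37 deg C. Luminescence was read 10 min after detection reagent.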
PINK1 modulator: A Quantitative High throughput Screen to Identify Chemical Modulators of PINK1 Expression; PINK1 immunofluorescence, high-content cytometry, 24 h; Potency, µM (top dose mostly 76.6 µM), actives largely listed as activators; actives 0.2% (n = 410,000); AID 624263, 2012; active means well fitted activation curve with a large enough effect; inconclusive means small, poorly fitted or top-dose-only effect; cell line not stated here; further: nearly all actives have a fitted effect of over 65% in size
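Stable cell line, 250 cells/well, 12 h attachment; compounds pinned at 5 concentrations, 24 h; CCCP control. Fixed with nuclear dye, primary antibodies 12 h at 10 degrees C, secondary plus cell stain; laser-scanning cytometer read.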
CCT modulator: High-Throughput Screening for Modulators of Cytosolic Chaperonin Activity | purified chaperonin ATPase assay, HTRF ADP detection, 30 min | activity change, % (concentration not given with the values), hits read low | actives 0.3% (n = 360,000) | AID 651819, 2012; in the data active means activity change below about -30%
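ATPase activity: ADP formed was measured by HTRF Transcreener (665/615 nm ratio) after 30 min at 37 deg C with 10 uM ATP. Compounds screened at one 76 uM concentration against 40 or 20 nM TRiC in Tris pH 7.4/KCl/MgCl2/DTT buffer.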
12-LOX inh: Primary qHTS assay for inhibitors of human arachidonate 12S-lipoxygenase (ALOX12): Round 2; Polyunsaturated fatty acid lipoxygenase ALOX12 (Homo sapiens), P18054; Potency, µM (series often up to 108 µM), hits mostly inhibitors; actives 1.1% (n = 580,000); purified 12hLO, xylenol orange hydroperoxide absorbance; AID 1671190, 2021
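Purified human 12hLO (150 nM final) in 25 mM Hepes, 0.01% Triton X-100, pH 7.0 was preincubated 15 min at room temperature with compound. Then 40 uM arachidonic acid was added, 30 min. Hydroperoxide was read by Fe-XO absorbance ratio 573/405 nm.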
ASM inhibitor: Inhibitors of Secretory Acid Sphingomyelinase (S-ASM): qHTS; placental ASM, HMU-PC fluorogenic substrate, 60 min; Potency, µM (top dose mostly 57.5 µM), actives largely listed as inhibitors; actives 0.006% (n = 340,000); AID 504937, 2011
Target sequence (P17405 47-631 limits assumed): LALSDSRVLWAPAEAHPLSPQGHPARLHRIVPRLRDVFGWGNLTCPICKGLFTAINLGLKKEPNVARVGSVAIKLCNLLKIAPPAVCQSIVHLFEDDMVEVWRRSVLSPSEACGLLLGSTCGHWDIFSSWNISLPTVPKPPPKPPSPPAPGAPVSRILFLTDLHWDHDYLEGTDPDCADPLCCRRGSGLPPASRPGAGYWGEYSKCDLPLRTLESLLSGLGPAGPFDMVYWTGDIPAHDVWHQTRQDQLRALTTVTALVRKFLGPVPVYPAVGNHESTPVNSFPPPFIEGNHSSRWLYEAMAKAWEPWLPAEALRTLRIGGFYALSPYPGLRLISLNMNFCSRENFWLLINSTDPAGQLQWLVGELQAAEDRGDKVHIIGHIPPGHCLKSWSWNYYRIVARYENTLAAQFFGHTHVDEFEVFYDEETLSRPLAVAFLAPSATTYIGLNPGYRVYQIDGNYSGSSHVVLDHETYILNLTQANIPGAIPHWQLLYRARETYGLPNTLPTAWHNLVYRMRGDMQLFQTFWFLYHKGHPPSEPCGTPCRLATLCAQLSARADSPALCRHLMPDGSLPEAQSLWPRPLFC
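Human placenta-derived ASM enzyme was preincubated with compound for 10 minutes at room temperature, then given fluorogenic substrate HMU-PC0 (9 uM final) for 60 minutes at 37 °C; a pH 10 stop preceded fluorescence reading at Ex 386/Em 447 nm.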
Mm-Cpn inhibitor: Inhibitors of TCP-1 ring complex (TRiC) of Methanococcus maripaludis (MmCpn): qHTS; AID 504842, 2011; purified Mm-Cpn ATPase, ADP Transcreener TR-FRET; Chaperonin Mm-Cpn (Methanococcus maripaludis); Potency, µM (doses to about 76.9 µM), most hits filed as inhibitors; actives 0.031% (n = 330,000); further: nearly all actives have a fitted effect of over 80% in size
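Compound-treated chaperonin, 25 nM final, turns over 10 uM ATP at 37°C for 30 min following a 10 min preincubation; ADP generated competes with ADP-d2 for Eu-cryptate antibody, lowering FRET.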
Hits are given with their value; [ ] = dose if it differs, or a comment. Rows were chosen to be rich in hits. Some 1.4% of all compounds tested hit in one or more screens of this group. Unless noted, the call rests on the fitted dose curve; in most records, active means well fitted curve in the direction sought with a large enough effect; inconclusive means small, poorly fitted or top-dose-only effect, or another doubt; inactive means no such curve, though single readings can be large; an effect the other way counts as inactive or inconclusive.

What do the screens show for `COc1ccc(C(=O)N2CCC3(CC2)NC(=O)N(Cc2ccc(F)cc2)C3=O)c(OC)c1`?
12-LOX inh: inactive

What do the screens show for `C=CCNC(=O)NC(=O)CN(CC)Cc1cccs1`?
12-LOX inh: inactive

How did Cc1cc(C)c2nc(NNC(=O)c3ccc(S(=O)(=O)N4CCCC(C)C4)cc3)sc2c1 (centres undefined) do in these assays?
p53 reactivation: inconclusive; PINK1 modulator: inactive; CCT modulator: inactive; 12-LOX inh: 5.6µM; ASM inhibitor: inactive; Mm-Cpn inhibitor: inactive

What do the screens show for `Cc1onc(-c2ccccc2)c1C(=O)NC(=S)NNC(=O)c1cc(-c2ccc(F)cc2)n[nH]1`?
p53 reactivation: inactive; PINK1 modulator: inactive; CCT modulator: inactive; 12-LOX inh: 44.7µM; ASM inhibitor: inactive; Mm-Cpn inhibitor: inactive

What do the screens show for `O=C(CSc1nc(=O)n(Cc2cccnc2)c2c1CCC2)N1CCCCCC1`?
12-LOX inh: inactive

Results for COc1ccc(-c2nn(-c3ccccc3)cc2/C=N/NC(=O)c2ccc(Br)o2)cc1 ?
p53 reactivation: inactive; PINK1 modulator: inactive; CCT modulator: inactive; 12-LOX inh: inactive; ASM inhibitor: inactive; Mm-Cpn inhibitor: inactive

What do the screens show for `O=C1CC(c2ccccc2O)Cc2c1cnn2-c1nc2ccccc2[nH]1` (centres undefined)?
12-LOX inh: inactive

What do the screens show for `O=[N+]([O-])c1cc([N+](=O)[O-])c2oc(-c3ccccc3)c(Br)c2c1O`?
p53 reactivation: inactive; PINK1 modulator: 35µM; CCT modulator: inactive; ASM inhibitor: inactive; Mm-Cpn inhibitor: inactive

How did CC(C(=O)N(C)Cc1ccccc1)N(c1ccccc1)S(C)(=O)=O (centres undefined) do in these assays?
12-LOX inh: inactive

How did N#Cc1ccccc1Nc1ccnc(N2CC3CCC(C2)N3CC(F)(F)F)n1 do in these assays?
12-LOX inh: inactive[6.33 µM]

Results for C=C(C)C[C@H]1CC=C[C@H](CC(=C)C)[N+]1(C)C ?
12-LOX inh: 18µM

What do the screens show for `COc1ccc(-c2nc3cnc(Nc4cccc(OC)c4)nc3n(CCC#N)c2=O)cc1`?
PINK1 modulator: 45µM; 12-LOX inh: inactive

Results for Cc1ccc(-n2c(C3CCN(C(=O)c4ccc5cc[nH]c5c4)CC3)n[nH]c2=O)cc1 ?
12-LOX inh: inactive

Results for O=C(O)C(=O)/C(=C/c1ccsc1)c1ccc2ccccc2n1 ?
12-LOX inh: 8.91µM

What do the screens show for `Cc1cc(/C=C2\NC(=S)NC2=O)c(C)n1-c1cccnc1`?
p53 reactivation: inactive; PINK1 modulator: inactive; CCT modulator: -83; 12-LOX inh: inactive; ASM inhibitor: inactive; Mm-Cpn inhibitor: inactive

How did COc1ccc(OCCCC(=O)Oc2ccc3oc4ccccc4c3c2)cc1 do in these assays?
12-LOX inh: 13µM

Results for S=C1NC[C@H](c2ccccc2)N1CCCCC1CCCCC1 ?
p53 reactivation: inactive; PINK1 modulator: inactive; CCT modulator: inactive; 12-LOX inh: 35µM; ASM inhibitor: inactive; Mm-Cpn inhibitor: inactive

How did COc1ccc(S(=O)(=O)N2CCCCC2)cc1NC(=S)Nc1cccc(Cl)c1C do in these assays?
p53 reactivation: inactive; PINK1 modulator: inactive; CCT modulator: inactive; 12-LOX inh: 40µM; ASM inhibitor: inactive; Mm-Cpn inhibitor: inactive

How did CCCCCC(=O)N1C[C@H](n2cc(-c3ccc(F)cc3)nn2)[C@@H](O)C[C@@H]1c1ccc(Cl)cc1 do in these assays?
PINK1 modulator: inconclusive; CCT modulator: inactive; 12-LOX inh: inactive

Results for COC(=O)C1=C(C)N(Cc2ccc(Cl)cc2)C(=S)NC1c1ccc(F)cc1 (centres undefined) ?
12-LOX inh: 40µM

How did c1cnc2nc(-c3c[nH]c4ncccc34)[nH]c2c1 do in these assays?
12-LOX inh: inactive

How did O=C(Nc1cccc(-c2nc3ccccc3s2)c1)[C@@H]1CCCN1C(=O)c1cccs1 do in these assays?
12-LOX inh: 40µM

What do the screens show for `CCOC(=O)C(C(C)=O)c1c(Br)c(O)c(O)c2c(C(=O)c3ccc(C)cc3)coc12` (centres undefined)?
p53 reactivation: 25µM; PINK1 modulator: inconclusive; CCT modulator: inactive; 12-LOX inh: inconclusive; ASM inhibitor: inactive; Mm-Cpn inhibitor: inactive

What do the screens show for `S=c1cn[nH]c2ccccc12`?
PINK1 modulator: inactive; CCT modulator: inactive; 12-LOX inh: 39.8µM; ASM inhibitor: inactive

Results for O=C(O)CCCNc1cc(N2CCN(C(=O)c3ccco3)CC2)c2noc3c2c1C(=O)c1ccccc1-3 ?
p53 reactivation: inactive; PINK1 modulator: inconclusive; CCT modulator: inactive; 12-LOX inh: inactive; ASM inhibitor: inactive; Mm-Cpn inhibitor: 35µM

What do the screens show for `COc1ccc(-c2cn3nc(N4CCCC(C(=O)NCCC(C)C)C4)sc3n2)cc1` (centres undefined)?
12-LOX inh: inactive

How did O=C(c1ccc2c(c1)OCO2)N1CCC(c2nc3c(nnn3Cc3cccc(Cl)c3)c(=O)[nH]2)CC1 do in these assays?
12-LOX inh: 13µM

What do the screens show for `Cc1noc([C@@H](C)NC(=O)Nc2ccc(Cl)cc2)c1C(=O)O`?
12-LOX inh: 20µM

How did Cc1cccc(Cn2c(N3CCN(Cc4ccccc4)CC3)nc3c2c(=O)[nH]c(=O)n3C)c1 do in these assays?
12-LOX inh: inactive

What do the screens show for `COc1cc(/C=C2\C(=N)N3N=C(S(C)(=O)=O)SC3=NC2=O)ccc1OS(=O)(=O)c1ccc(C)cc1`?
p53 reactivation: inactive; PINK1 modulator: inactive; CCT modulator: inactive; 12-LOX inh: 45µM; ASM inhibitor: inconclusive; Mm-Cpn inhibitor: inactive

Results for CCc1ccc(OCC(=O)NNC(=S)NC(=O)C2CC2)c(Br)c1 ?
p53 reactivation: inactive; PINK1 modulator: inactive; CCT modulator: inactive; 12-LOX inh: inconclusive; ASM inhibitor: inactive; Mm-Cpn inhibitor: inactive

Compound activity: PubChem, National Center for Advancing Translational Sciences (NCATS)
